# About 410 targets per protein were measured; listed, in parts, are those with the strongest signals and a random draw of the rest.
# B1: SAOUHSC 00176 (Staphylococcus aureus) (protein)
# chain: MSKILKCITLAVVMLLIVTACGPNRSKEDIDKALNKDNSKDKPNQLTMWVDGDKQMAFYKKITDQYTKKTGIKVKLVNIGQNDQLENISLDAPAGKGPDIFFLAHDNTGSAYLQGLAAEIKLSKDELKGFNKQALKAMNYDNKQLALPAIVETTALFYNKKLVKNAPQTLEEVEANAAKLTDSKKKQYGMLFDAKNFYFNYPFLFGNDDYIFKKNGSEYDIHQLGLNSKHVVKNAERLQKWYDKGYLPKAATHDVMIGLFKEGKVGQFVTGPWNINEYQETFGKDLGVTTLPTDGGKPMKPFLGVRGWYLSEYSKHKYWAKDLMLYITSKDTLQKYTDEMSEITGRVDVKSSNPNLKVFEKQARHAEPMPNIPEMRQVWEPMGNASIFISNGKNPKQALDEATNDITQNIKILHPSQNDKKGD
# Tests used:
# Assay in all cases: glycan array binding signal (z-score within array); higher = stronger binding
# Conditions in all cases: glycan notation: IUPAC condensed, linker removed
# [1] = target: Fuc(a1-2)Gal(b1-4)GlcNAc(b1-2)Man(a1-3)[Fuc(a1-2)Gal(b1-4)GlcNAc(b1-2)Man(a1-6)]Man(b1-4)GlcNAc(b1-4)[Fuc(a1-6)]GlcNAc
# Procedure, shortened: (§1)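 The binding signal is a Z-score computed within each array and averaged over linkers. Arrays of the same protein sequence at different concentrations or buffers were also averaged together. Data originate from 3228 arrays in the Consortium for Functional Glycomics database, kept only where the protein sequence was available.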
# [2] = target: Fuc(a1-2)Gal(b1-4)[Fuc(a1-3)]GlcNAc(b1-2)[Fuc(a1-2)Gal(b1-4)[Fuc(a1-3)]GlcNAc(b1-4)]Man(a1-3)[Fuc(a1-2)Gal(b1-4)[Fuc(a1-3)]GlcNAc(b1-2)Man(a1-6)]Man(b1-4)GlcNAc(b1-4)GlcNAc
# Procedure, shortened: as §1
# [3] = target: Fuc(a1-3)[Gal3S(b1-4)]GlcNAc
# Procedure, shortened: as §1
# [4] = target: Fuc(a1-3)[Gal3S(b1-4)]GlcNAc6S
# Procedure, shortened: as §1
# [5] = target: Fuc(a1-3)[GalNAc(b1-4)]GlcNAc
# Procedure, shortened: as §1
# [6] = target: Gal(a1-3)Gal(b1-3)GlcNAc
# Procedure, shortened: as §1
# [7] = target: Gal(a1-3)Gal(b1-3)GlcNAc(b1-2)Man(a1-3)[Gal(a1-3)Gal(b1-3)GlcNAc(b1-2)Man(a1-6)]Man(b1-4)GlcNAc(b1-4)GlcNAc
# Procedure, shortened: as §1
# [8] = target: Gal(a1-3)Gal(b1-3)GlcNAc(b1-3)GalNAc
# Procedure, shortened: as §1
# [9] = target: Gal(a1-4)GlcNAc
# Procedure, shortened: as §1
# [10] = target: Gal(b1-2)Gal
# Procedure, shortened: as §1
# [11] = target: Gal(b1-3)GlcNAc(a1-6)Gal(b1-4)GlcNAc
# Procedure, shortened: as §1
# [12] = target: Gal(b1-3)GlcNAc(b1-2)Man(a1-3)[Gal(b1-3)GlcNAc(b1-2)Man(a1-6)]Man(b1-4)GlcNAc(b1-4)GlcNAc
# Procedure, shortened: as §1
# [13] = target: Gal(b1-3)GlcNAc(b1-3)Gal(b1-4)GlcNAc(b1-2)Man(a1-3)[Gal(b1-3)GlcNAc(b1-3)Gal(b1-4)GlcNAc(b1-2)Man(a1-6)]Man(b1-4)GlcNAc(b1-4)GlcNAc
# Procedure, shortened: as §1
# [14] = target: Gal(b1-3)GlcNAc(b1-3)GalNAc
# Procedure, shortened: as §1
# [15] = target: Gal(b1-4)GlcNAc(b1-2)Man(a1-3)Man(b1-4)GlcNAc(b1-4)GlcNAc
# Procedure, shortened: as §1
# [16] = target: Gal(b1-4)GlcNAc(b1-2)Man(a1-3)[Man(a1-6)]Man(b1-4)GlcNAc(b1-4)GlcNAc
# Procedure, shortened: as §1
# [17] = target: Gal(b1-4)GlcNAc(b1-2)[Gal(b1-4)GlcNAc(b1-4)]Man(a1-3)[GlcNAc(b1-4)][Gal(b1-4)GlcNAc(b1-2)Man(a1-6)]Man(b1-4)GlcNAc(b1-4)GlcNAc
# Procedure, shortened: as §1
# [18] = target: Gal(b1-4)GlcNAc(b1-3)Gal(b1-4)GlcNAc(b1-2)Man(a1-3)[Gal(b1-4)GlcNAc(b1-3)Gal(b1-4)GlcNAc(b1-2)Man(a1-6)]Man(b1-4)GlcNAc(b1-4)GlcNAc
# Procedure, shortened: as §1
# [19] = target: Gal(b1-4)GlcNAc(b1-3)Gal(b1-4)GlcNAc(b1-2)[Gal(b1-4)GlcNAc(b1-3)Gal(b1-4)GlcNAc(b1-6)]Man(a1-6)[Gal(b1-4)GlcNAc(b1-3)Gal(b1-4)GlcNAc(b1-2)Man(a1-3)]Man(b1-4)GlcNAc(b1-4)GlcNAc
# Procedure, shortened: as §1
# [20] = target: GalNAc(a1-3)GalNAc(b1-3)Gal(a1-4)Gal(b1-4)GlcNAc
# Procedure, shortened: as §1
# [21] = target: GalNAc(b1-4)Gal(b1-4)Glc
# Procedure, shortened: as §1
# [22] = target: GalNAc(b1-4)GlcNAc(b1-3)GalNAc(b1-4)GlcNAc
# Procedure, shortened: as §1
# [23] = target: GalNAc(b1-4)GlcNAc6S
# Procedure, shortened: as §1
# [24] = target: GalNAc3S(b1-4)GlcNAc3S
# Procedure, shortened: as §1
# [25] = target: Glc(a1-4)Glc
# Procedure, shortened: as §1
# [26] = target: Glc(a1-4)Glc(a1-4)Glc(a1-4)Glc
# Procedure, shortened: as §1
# [27] = target: GlcNAc(b1-3)Gal(b1-3)GalNAc
# Procedure, shortened: as §1
# [28] = target: GlcNAc(b1-3)Gal(b1-4)GlcNAc(b1-2)Man(a1-3)[GlcNAc(b1-3)Gal(b1-4)GlcNAc(b1-2)Man(a1-6)]Man(b1-4)GlcNAc(b1-4)GlcNAc
# Procedure, shortened: as §1
# [29] = target: GlcNAc(b1-3)Gal(b1-4)GlcNAc(b1-3)Gal(b1-4)GlcNAc(b1-2)[GlcNAc(b1-3)Gal(b1-4)GlcNAc(b1-3)Gal(b1-4)GlcNAc(b1-6)]Man(a1-6)[GlcNAc(b1-3)Gal(b1-4)GlcNAc(b1-3)Gal(b1-4)GlcNAc(b1-2)Man(a1-3)]Man(b1-4)GlcNAc(b1-4)[Fuc(a1-6)]GlcNAc
# Procedure, shortened: as §1
# [30] = target: GlcNAc(b1-3)Gal(b1-4)GlcNAc(b1-3)[GlcNAc(b1-3)Gal(b1-4)GlcNAc(b1-3)]GalNAc
# Procedure, shortened: as §1
# [31] = target: GlcNAc(b1-3)[GlcNAc(b1-6)]GalNAc
# Procedure, shortened: as §1
# [32] = target: GlcNAc(b1-6)Gal(b1-4)GlcNAc
# Procedure, shortened: as §1
# [33] = target: Kdn(a2-3)Gal(b1-3)GalNAc
# Procedure, shortened: as §1
# [34] = target: Kdn(a2-3)Gal(b1-4)GlcNAc
# Procedure, shortened: as §1
# [35] = target: Man(a1-2)Man(a1-3)[Man(a1-6)]Man(a1-6)[Man(a1-2)Man(a1-3)]Man(b1-4)GlcNAc(b1-4)GlcNAc
# Procedure, shortened: as §1
# [36] = target: Neu5Ac(a2-3)Gal
# Procedure, shortened: as §1
# [37] = target: Neu5Ac(a2-3)Gal(b1-3)GlcNAc(b1-2)Man(a1-3)[Neu5Ac(a2-3)Gal(b1-3)GlcNAc(b1-2)Man(a1-6)]Man(b1-4)GlcNAc(b1-4)GlcNAc
# Procedure, shortened: as §1
# [38] = target: Neu5Ac(a2-3)Gal(b1-3)GlcNAc(b1-3)Gal(b1-3)GlcNAc
# Procedure, shortened: as §1
# [39] = target: Neu5Ac(a2-3)Gal(b1-3)[Fuc(a1-4)]GlcNAc
# Procedure, shortened: as §1
# [40] = target: Neu5Ac(a2-3)Gal(b1-4)GlcNAc(b1-2)Man
# Procedure, shortened: as §1
# [41] = target: Neu5Ac(a2-3)Gal(b1-4)GlcNAc(b1-2)[Neu5Ac(a2-3)Gal(b1-4)GlcNAc(b1-4)]Man(a1-3)[GlcNAc(b1-4)][Neu5Ac(a2-3)Gal(b1-4)GlcNAc(b1-2)[Neu5Ac(a2-3)Gal(b1-4)GlcNAc(b1-6)]Man(a1-6)]Man(b1-4)GlcNAc(b1-4)GlcNAc
# Procedure, shortened: as §1
# [42] = target: Neu5Ac(a2-3)Gal(b1-4)GlcNAc(b1-3)Gal(b1-3)GlcNAc
# Procedure, shortened: as §1
# [43] = target: Neu5Ac(a2-3)Gal(b1-4)GlcNAc(b1-3)Gal(b1-4)GlcNAc
# Procedure, shortened: as §1
# [44] = target: Neu5Ac(a2-3)Gal(b1-4)GlcNAc(b1-3)Gal(b1-4)[Fuc(a1-3)]GlcNAc
# Procedure, shortened: as §1
# [45] = target: Neu5Ac(a2-3)Gal(b1-4)GlcNAc6S
# Procedure, shortened: as §1
# [46] = target: Neu5Ac(a2-3)Gal(b1-4)[Fuc(a1-3)]GlcNAc
# Procedure, shortened: as §1
# [47] = target: Neu5Ac(a2-3)GalNAc(b1-4)GlcNAc
# Procedure, shortened: as §1
# [48] = target: Neu5Ac(a2-6)Gal(b1-4)GlcNAc
# Procedure, shortened: as §1
# [49] = target: Neu5Ac(a2-6)Gal(b1-4)GlcNAc(b1-2)Man(a1-3)[Neu5Ac(a2-3)Gal(b1-4)GlcNAc(b1-2)Man(a1-6)]Man(b1-4)GlcNAc(b1-4)GlcNAc
# Procedure, shortened: as §1
# [50] = target: Neu5Ac(a2-6)Gal(b1-4)GlcNAc(b1-3)Gal(b1-3)GlcNAc
# Procedure, shortened: as §1
# [51] = target: Neu5Ac(a2-6)Gal(b1-4)GlcNAc(b1-3)Gal(b1-4)GlcNAc(b1-3)Gal(b1-4)GlcNAc(b1-2)Man(a1-3)[Neu5Ac(a2-6)Gal(b1-4)GlcNAc(b1-3)Gal(b1-4)GlcNAc(b1-3)Gal(b1-4)GlcNAc(b1-2)Man(a1-6)]GalNAc
# Procedure, shortened: as §1
# [52] = target: Neu5Ac(a2-6)GlcNAc(b1-4)GlcNAc(b1-4)GlcNAc
# Procedure, shortened: as §1
# [53] = target: Neu5Ac(a2-8)Neu5Ac
# Procedure, shortened: as §1
# [54] = target: Neu5Ac(a2-8)Neu5Ac(a2-8)Neu5Ac
# Procedure, shortened: as §1
binder,measurement,setting,value
B1,glycan array binding signal (z-score),[1],0.688
same,glycan array binding signal (z-score),[2],0.546
same,glycan array binding signal (z-score),[3],-0.097
same,glycan array binding signal (z-score),[4],-0.175
same,glycan array binding signal (z-score),[5],-0.119
same,glycan array binding signal (z-score),[6],-0.106
same,glycan array binding signal (z-score),[7],0.584
same,glycan array binding signal (z-score),[8],-0.107
same,glycan array binding signal (z-score),[9],-0.034
same,glycan array binding signal (z-score),[10],-0.068
same,glycan array binding signal (z-score),[11],-0.122
same,glycan array binding signal (z-score),[12],1.06
same,glycan array binding signal (z-score),[13],-0.007
same,glycan array binding signal (z-score),[14],-0.105
same,glycan array binding signal (z-score),[15],-0.068
same,glycan array binding signal (z-score),[16],1.03
same,glycan array binding signal (z-score),[17],0
same,glycan array binding signal (z-score),[18],0.017
same,glycan array binding signal (z-score),[19],0.619
same,glycan array binding signal (z-score),[20],-0.027
same,glycan array binding signal (z-score),[21],0.067
same,glycan array binding signal (z-score),[22],-0.092
same,glycan array binding signal (z-score),[23],-0.057
same,glycan array binding signal (z-score),[24],-0.084
same,glycan array binding signal (z-score),[25],4.5
same,glycan array binding signal (z-score),[26],23.6
same,glycan array binding signal (z-score),[27],-0.061
same,glycan array binding signal (z-score),[28],-0.101
same,glycan array binding signal (z-score),[29],-0.059
same,glycan array binding signal (z-score),[30],-0.02
same,glycan array binding signal (z-score),[31],-0.149
same,glycan array binding signal (z-score),[32],-0.124
same,glycan array binding signal (z-score),[33],-0.129
same,glycan array binding signal (z-score),[34],-0.143
same,glycan array binding signal (z-score),[35],-0.172
same,glycan array binding signal (z-score),[36],-0.179
same,glycan array binding signal (z-score),[37],1.08
same,glycan array binding signal (z-score),[38],-0.055
same,glycan array binding signal (z-score),[39],-0.157
same,glycan array binding signal (z-score),[40],0.473
same,glycan array binding signal (z-score),[41],-0.073
same,glycan array binding signal (z-score),[42],-0.09
same,glycan array binding signal (z-score),[43],0.002
same,glycan array binding signal (z-score),[44],-0.015
same,glycan array binding signal (z-score),[45],-0.027
same,glycan array binding signal (z-score),[46],-0.132
same,glycan array binding signal (z-score),[47],-0.141
same,glycan array binding signal (z-score),[48],-0.148
same,glycan array binding signal (z-score),[49],-0.114
same,glycan array binding signal (z-score),[50],-0.079
same,glycan array binding signal (z-score),[51],0.358
same,glycan array binding signal (z-score),[52],2.56
same,glycan array binding signal (z-score),[53],-0.022
same,glycan array binding signal (z-score),[54],-0.055

# Source: the supplement of paper PMC8728848
